In PMC5540273 (PLoS ONE, 2017):
Where two headings read alike, the source gives them in different places.

What was measured:
CSNK1G1 = details: concentration: 1 μM, replicates: in singlicate; n = 1
CSNK1G2 = details: concentration: 1 μM, replicates: in singlicate; n = 1
CSNK1G3 = details: concentration: 1 μM, replicates: in singlicate; n = 1
CSNK2A1 = details: concentration: 1 μM, replicates: in singlicate; n = 1
CSNK2A2 = details: concentration: 1 μM, replicates: in singlicate; n = 1
CTK = tested on: T1, CTK; details: concentration: 1 μM, replicates: in singlicate; n = 1
T1 construct: gene MATK

DAPK1 = details: concentration: 1 μM, replicates: in singlicate; n = 1
DAPK2 = details: concentration: 1 μM, replicates: in singlicate; n = 1
DAPK3 = details: concentration: 1 μM, replicates: in singlicate; n = 1
DCAMKL1 = tested on: T2, DCAMKL1; details: concentration: 1 μM, replicates: in singlicate; n = 1
T2 construct: gene DCLK1

DCAMKL2 = tested on: T3, DCAMKL2; details: concentration: 1 μM, replicates: in singlicate; n = 1
T3 construct: gene DCLK2

DCAMKL3 = tested on: T4, DCAMKL3; details: concentration: 1 μM, replicates: in singlicate; n = 1
T4 construct: gene DCLK3

DDR1 = details: concentration: 1 μM, replicates: in singlicate; n = 1
DDR2 = details: concentration: 1 μM, replicates: in singlicate; n = 1
DLK = tested on: T5, DLK; details: concentration: 1 μM, replicates: in singlicate; n = 1
T5 construct: gene MAP3K12

DMPK2 = tested on: T6, DMPK2; details: n = 1
T6 construct: gene CDC42BPG

DMPK = details: concentration: 1 μM, replicates: in singlicate; n = 1
DRAK1 = tested on: T7, DRAK1; details: concentration: 1 μM, replicates: in singlicate; n = 1
T7 construct: gene STK17A

DRAK2 = tested on: T8, DRAK2; details: concentration: 1 μM, replicates: in singlicate; n = 1
T8 construct: gene STK17B

DYRK1A = details: concentration: 1 μM, replicates: in singlicate; n = 1
[1] = concentration: 1 μM, replicates: in singlicate
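Also: KINOMEscan kinase panel screen.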

Compound: Cl.c1ccc(-c2ccc3c(Nc4ccc5[nH]ncc5c4)ccnc3c2)nc1 [GW440137]
- %Inh (CSNK1G1): 0%
- %Inh (CSNK1G2): 17%
- %Inh (CSNK1G3): 30%
- %Inh (CSNK2A1): 0%
- %Inh (CSNK2A2): 8%
- %Inh (CTK): 0%
- %Inh (DAPK1): 15%
- %Inh (DAPK2): 0%
- %Inh (DAPK3): 23%
- %Inh (DCAMKL1): 12%
- %Inh (DCAMKL2): 0%
- %Inh (DCAMKL3): 0%
- %Inh (DDR1): 67%
- %Inh (DDR2): 3%
- %Inh (DLK): 1%
- %Inh (DMPK2; [1]): 6%
- %Inh (DMPK): 0%
- %Inh (DRAK1): 0%
- %Inh (DRAK2): 6%
- %Inh (DYRK1A): 21%

Compound: CCn1c(-c2nonc2N)nc2c(C#CC(C)(C)O)ncc(OCCCCN)c21.O=C(O)C(F)(F)F.O=C(O)C(F)(F)F [GSK507274]
- %Inh (CSNK1G1): 40%
- %Inh (CSNK1G2): 0%
- %Inh (CSNK1G3): 15%
- %Inh (CSNK2A1): 0%
- %Inh (CSNK2A2): 0%
- %Inh (CTK): 2%
- %Inh (DAPK1): 28%
- %Inh (DAPK2): 10%
- %Inh (DAPK3): 82%
- %Inh (DCAMKL1): 40%
- %Inh (DCAMKL2): 34%
- %Inh (DCAMKL3): 98.7%
- %Inh (DDR1): 0%
- %Inh (DDR2): 0%
- %Inh (DLK): 1%
- %Inh (DMPK2; 1 µM): 0%
- %Inh (DMPK): 0%
- %Inh (DRAK1): 0%
- %Inh (DRAK2): 2%
- %Inh (DYRK1A): 25%

Compound: CC(C)(C)c1ccc2nccc(Nc3cccc(O)c3)c2c1 [GW856795]
- %Inh (CSNK1G1): 36%
- %Inh (CSNK1G2): 0%
- %Inh (CSNK1G3): 0%
- %Inh (CSNK2A1): 0%
- %Inh (CSNK2A2): 0%
- %Inh (CTK): 0%
- %Inh (DAPK1): 16%
- %Inh (DAPK2): 0%
- %Inh (DAPK3): 0%
- %Inh (DCAMKL1): 14%
- %Inh (DCAMKL2): 0%
- %Inh (DCAMKL3): 0%
- %Inh (DDR1): 62%
- %Inh (DDR2): 47%
- %Inh (DLK): 16%
- %Inh (DMPK2; [1]): 0%
- %Inh (DMPK): 3%
- %Inh (DRAK1): 5%
- %Inh (DRAK2): 1%
- %Inh (DYRK1A): 0%

Compound: COc1cccc(-c2ccc3c(NC(=O)C4CC4)n[nH]c3n2)c1 [SB-710903]
- %Inh (CSNK1G1): 0%
- %Inh (CSNK1G2): 0%
- %Inh (CSNK1G3): 10%
- %Inh (CSNK2A1): 0%
- %Inh (CSNK2A2): 79%
- %Inh (CTK): 0%
- %Inh (DAPK1): 0%
- %Inh (DAPK2): 0%
- %Inh (DAPK3): 13%
- %Inh (DCAMKL1): 21%
- %Inh (DCAMKL2): 0%
- %Inh (DCAMKL3): 6%
- %Inh (DDR1): 0%
- %Inh (DDR2): 52%
- %Inh (DLK): 72%
- %Inh (DMPK2; [1]): 0%
- %Inh (DMPK): 0%
- %Inh (DRAK1): 2%
- %Inh (DRAK2): 4%
- %Inh (DYRK1A): 52%

Compound: c1ccc(-c2n[nH]cc2Nc2ccnc3ccccc23)nc1 [GW694077]
- %Inh (CSNK1G1): 100%
- %Inh (CSNK1G2): 1%
- %Inh (CSNK1G3): 12%
- %Inh (CSNK2A1): 54%
- %Inh (CSNK2A2): 68%
- %Inh (CTK): 0%
- %Inh (DAPK1): 23%
- %Inh (DAPK2): 60%
- %Inh (DAPK3): 66%
- %Inh (DCAMKL1): 23%
- %Inh (DCAMKL2): 0%
- %Inh (DCAMKL3): 12%
- %Inh (DDR1): 0%
- %Inh (DDR2): 10%
- %Inh (DLK): 74%
- %Inh (DMPK2; [1]): 0%
- %Inh (DMPK): 0%
- %Inh (DRAK1): 99.4%
- %Inh (DRAK2): 0%
- %Inh (DYRK1A): 99.9%

Compound: CNC(=O)c1ccccc1Nc1nc(Nc2ccc(N3CCOCC3)cc2)ncc1Cl.Cl [GSK1576028]
- %Inh (CSNK1G1): 66%
- %Inh (CSNK1G2): 85%
- %Inh (CSNK1G3): 56%
- %Inh (CSNK2A1): 99.8%
- %Inh (CSNK2A2): 99.9%
- %Inh (CTK): 34%
- %Inh (DAPK1): 95%
- %Inh (DAPK2): 69%
- %Inh (DAPK3): 89%
- %Inh (DCAMKL1): 52%
- %Inh (DCAMKL2): 31%
- %Inh (DCAMKL3): 81%
- %Inh (DDR1): 95.1%
- %Inh (DDR2): 73%
- %Inh (DLK): 95%
- %Inh (DMPK2; [1]): 25%
- %Inh (DMPK): 81%
- %Inh (DRAK1): 95.1%
- %Inh (DRAK2): 60%
- %Inh (DYRK1A): 94.4%

Compound: Cn1cc(-c2ccc3c(c2)CCN3C(=O)Cc2cccc(F)c2)c2c(N)ncnc21 [GSK2603358]
- %Inh (CSNK1G1): 28%
- %Inh (CSNK1G2): 0%
- %Inh (CSNK1G3): 38%
- %Inh (CSNK2A1): 0%
- %Inh (CSNK2A2): 0%
- %Inh (CTK): 0%
- %Inh (DAPK1): 0%
- %Inh (DAPK2): 0%
- %Inh (DAPK3): 12%
- %Inh (DCAMKL1): 14%
- %Inh (DCAMKL2): 0%
- %Inh (DCAMKL3): 32%
- %Inh (DDR1): 69%
- %Inh (DDR2): 30%
- %Inh (DLK): 22%
- %Inh (DMPK2; [1]): 50%
- %Inh (DMPK): 0%
- %Inh (DRAK1): 0%
- %Inh (DRAK2): 0%
- %Inh (DYRK1A): 15%

Compound: O=C(Nc1cccc(Oc2ccc3nc(NC(=O)C4CC4)cn3n2)c1)c1ccccc1C(F)(F)F
- %Inh (CSNK1G1): 8%
- %Inh (CSNK1G2): 0%
- %Inh (CSNK1G3): 26%
- %Inh (CSNK2A1): 0%
- %Inh (CSNK2A2): 0%
- %Inh (CTK): 0%
- %Inh (DAPK1): 0%
- %Inh (DAPK2): 5%
- %Inh (DAPK3): 7%
- %Inh (DCAMKL1): 39%
- %Inh (DCAMKL2): 0%
- %Inh (DCAMKL3): 0%
- %Inh (DDR1): 98.9%
- %Inh (DDR2): 88%
- %Inh (DLK): 7%
- %Inh (DMPK2; [1]): 17%
- %Inh (DMPK): 0%
- %Inh (DRAK1): 0%
- %Inh (DRAK2): 21%
- %Inh (DYRK1A): 12%
